# Records with an inconclusive call do not appear. Active and inactive are the calls of the source. Unless noted, no rule for the calls is given here.
# Key:
# [1] = target: NAD(+) hydrolase SARM1 (Homo sapiens) (UniProt Q6SZW1); assay: blocking NAD cleavage by SARM1 SAM-TIR – cell lysate, NAD-Glo luminescence (AID 1508614;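 active = compound whose remaining NAD level is above about 45 nM, limit read from the data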;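 also: higher remaining NAD means stronger inhibition of SARM1 NADase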); conditions: SAM-TIR HEK293T lysate NADase, at 1 µM, stronger effect = higher value
# Chain of NAD(+) hydrolase SARM1 (Homo sapiens) (Q6SZW1 whole entry, looked up): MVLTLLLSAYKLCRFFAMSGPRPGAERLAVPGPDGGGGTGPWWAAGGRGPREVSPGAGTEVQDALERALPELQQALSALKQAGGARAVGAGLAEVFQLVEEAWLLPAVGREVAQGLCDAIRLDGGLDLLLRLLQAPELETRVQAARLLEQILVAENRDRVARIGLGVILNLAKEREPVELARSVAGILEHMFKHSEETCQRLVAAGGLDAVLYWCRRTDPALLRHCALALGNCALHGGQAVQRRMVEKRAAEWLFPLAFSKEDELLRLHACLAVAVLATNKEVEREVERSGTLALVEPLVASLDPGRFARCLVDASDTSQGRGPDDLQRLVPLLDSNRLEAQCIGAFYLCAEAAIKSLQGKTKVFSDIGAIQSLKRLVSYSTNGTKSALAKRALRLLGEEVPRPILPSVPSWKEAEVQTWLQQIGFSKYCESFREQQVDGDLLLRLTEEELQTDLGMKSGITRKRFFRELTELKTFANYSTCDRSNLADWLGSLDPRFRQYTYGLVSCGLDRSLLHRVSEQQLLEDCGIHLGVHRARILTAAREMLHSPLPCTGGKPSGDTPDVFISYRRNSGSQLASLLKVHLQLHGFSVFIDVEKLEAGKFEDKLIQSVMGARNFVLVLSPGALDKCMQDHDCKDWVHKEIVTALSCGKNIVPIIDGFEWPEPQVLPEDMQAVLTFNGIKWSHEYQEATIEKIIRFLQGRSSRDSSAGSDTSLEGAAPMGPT
# [2] = viability loss in pontine glioma line – cell-based, SU-DIPG-XIII, MIPE4.0, CellTiter-Glo, qHTS, dose response (AID 1347061; cut-off not given, nearly all actives have AC50 up to about 37 µM;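 also: cells exposed to compound for 48 hours before readout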); conditions: CellTiter-Glo ATP luminescence
# [3] = viability loss in pontine glioma line – cell-based, SU-DIPG-XIII, MIPE5.0, CellTiter-Glo, qHTS, dose response (AID 1347064; cut-off not given, nearly all actives have AC50 up to about 23 µM); conditions: CellTiter-Glo ATP luminescence
# [4] = growth inhibition, single agent or in combination, cell-based, chromothripsis tumors, cisplatin or BGB combos (AID 1671449; in the data active = inhibition above about 80%;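 also: cells exposed for 96 hours; 0% = vehicle DMSO and 100% = killing by high DMSO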); conditions: LFS_MB_P medulloblastoma cells
# [5] = growth inhibition, single agent and combos, cell-based, chromothripsis tumors, cisplatin or BGB combos (AID 1671450; in the data active = inhibition above about 80%;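 also: cells exposed to compound for four days; 0% = vehicle DMSO and 100% = cell killing by high DMSO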); conditions: HDN33 neuroblastoma cells, stronger effect = higher value
# [6] = growth inhibition, single agents and combos, ICB984, cell-based, cisplatin or BGB combos, synergistic combos for chromothripsis tumors (AID 1671451); conditions: ICB984 medulloblastoma cells, drug combinations, stronger effect = higher value;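 also: cells exposed for 96 hours before readout; 0% = vehicle DMSO and 100% = killing by high DMSO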
# [7] = growth inhibition, single agents and combos, LFS_MB_1R, cell-based, cisplatin or BGB combos, synergistic combos for chromothripsis tumors (AID 1671452; in the data active = inhibition above about 80%;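 also: cells exposed for 96 hours before readout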); conditions: LFS_MB_1R medulloblastoma cells, stronger effect = higher value
# [8] = growth inhibition, single agents and combos, HTB85, cell-based, BGB or cisplatin IC20 combos, synergistic combos for chromothripsis tumors (AID 1671453; in the data active = inhibition above about 80%;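 also: cells exposed for 96 hours before readout; 0% = vehicle DMSO and 100% = high DMSO killing control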); conditions: HTB85 osteosarcoma cells, drug combinations, stronger effect = higher value
# [9] = growth inhibition, single agents and combos, CRL2098, cell-based, BGB or cisplatin IC20 combos, synergistic combos for chromothripsis tumors (AID 1671454; in the data active = inhibition above about 80%;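 also: cells exposed for 96 h before readout; 0% = vehicle DMSO and 100% = killing by high DMSO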); conditions: CRL2098 osteosarcoma cells, drug combinations, stronger effect = higher value
# [10] = growth inhibition, single agents and combos, HD-MB03, cell-based, BGB or cisplatin IC20 combos, synergistic combos for chromothripsis tumors (AID 1671455; in the data active = inhibition above about 83%;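 also: 0% = vehicle DMSO and 100% = high DMSO as cytotoxic control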); conditions: HD-MB03 medulloblastoma cells, stronger effect = higher value
# [11] = growth inhibition, single agents and combos, UWB1.289, cell-based, BGB or cisplatin combos, synergistic combos for chromothripsis tumors (AID 1671456; in the data active = inhibition above about 80%;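 also: cells exposed to compound for four days; 0% = vehicle DMSO and 100% = killing by high DMSO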); conditions: UWB1.289 ovarian carcinoma cells, stronger effect = higher value
# [12] = growth inhibition, MDA-MB-436, cell-based, BGB or cisplatin combos, synergistic combos for chromothripsis tumors (AID 1671458); conditions: MDA-MB-436 breast carcinoma growth inhibition, drug combinations, stronger effect = higher value;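 also: cells exposed for 96 hours; 0% = vehicle DMSO and 100% = killing by high DMSO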
# [13] = BT084 cell growth, single and combined drugs, ICGC_MB145, cisplatin and BGB IC40 combos (AID 1671461; in the data active = inhibition above about 80%;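 also: cells exposed to drugs for 96 hours; 0% = vehicle DMSO and 100% = high DMSO full killing control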); conditions: BT084 medulloblastoma cells, drug combinations, stronger effect = higher value
# [14] = RCMB18 cell growth, single agent and combined, cisplatin and BGB IC40 combos (AID 1671462; in the data active = inhibition above about 80%;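 also: cells exposed to compound for four days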); conditions: RCMB18 medulloblastoma cells, stronger effect = higher value
# [15] = CRL1545 cell growth, single agent and combined, cisplatin and BGB IC20 combos (AID 1671464; in the data active = inhibition above about 80%;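 also: cells exposed to compound for 96 hours before readout; 0% = vehicle DMSO and 100% = high DMSO killing control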); conditions: CRL1545 osteosarcoma cells, stronger effect = higher value
# [16] = compounds altering HSF1 focus formation in cells – imaging, Selleck Cancer Library (AID 1347162; in the data active = plate-normalised HSF1 focus index below about 0.46); conditions: human cells, HSF1 nuclear foci imaging, at 10 µM; SSMD: measured here: HSF1 foci SSMD mean; cell count: measured here: cell number; plate-normalised HSF1 focus index: stronger effect = lower value
# [17] = compounds altering circadian rhythm period length – cell-based, LOPAC library, luminescence reporter (AID 2774); conditions: circadian reporter cells, at 7 µM, actives lie on both sides;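 also: values are relative to mean of DMSO wells on each plate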
# [18] = tested on: Hepatitis C virus NS3 helicase; assay: blockers of NS3h binding to ssDNA – biochemical, fluorescence polarization, LOPAC1280 library, primary screen (AID 687035; in the data active = inhibition above about 37%); conditions: Purified HCV NS3 helicase, Cy5-dT15 ssDNA binding fluorescence polarization; stronger effect = higher value; concentration not given here
# [19] = compounds altering Cy5-DNA-NS3h complex signal – biochemical, LOPAC1280, artefact control for HCV NS3 helicase inhibitor project (AID 687037); conditions: Cy5-DNA-NS3h complex fluorescence interference counterscreen
# [20] = measured here: combination with BGB IC40, at 0.05 µM
# [21] = measured here: with BGB IC20 combination, at 0.5 µM
# [22] = measured here: with cisplatin IC20 combination, at 0.5 µM
# [23] = measured here: combination with cisplatin, at 0.5 µM
smiles,measurement,setting,value
C[C@@H]1C[C@H]2[C@@H]3CCC4=CC(=O)C=C[C@]4(C)[C@@]3(Cl)[C@@H](O)C[C@]2(C)[C@@]1(OC(=O)c1ccco1)C(=O)CCl,remaining NAD,[1],10 nM (inactive)
O=c1[nH]c(=O)n([C@H]2C[C@H](O)[C@@H](CO)O2)cc1C(F)(F)F,outcome,[2],inactive
same,outcome,[3],inactive
same,remaining NAD,[1],10 nM (inactive)
same,inhibition,"[4]; at 0.5 µM, stronger effect = higher value",36.4% (inactive)
same,inhibition,"[4]; measured here: combination with BGB IC20, at 0.005 µM",-2.27%
same,inhibition,"[4]; measured here: combination with BGB IC40, at 0.005 µM",-21%
same,inhibition,[4]; [20],-26.7%
same,inhibition,"[4]; measured here: combination with cisplatin, at 0.5 µM, stronger effect = higher value",71.9%
same,inhibition,"[4]; measured here: combination with cisplatin, at 5 µM, stronger effect = higher value",-10%
same,inhibition,"[5]; BGB combo, at 5 µM",76.1%
same,inhibition,[5]; at 0.5 µM,-26.4% (inactive)
same,inhibition,"[5]; cisplatin combo, at 5 µM",74.4%
same,inhibition,[5]; [21],-34.8%
same,inhibition,[5]; [22],-33.1%
same,inhibition,"[5]; single agent, at 5 µM",78.3%
same,inhibition,"[6]; BGB IC20 combo, at 0.005 µM",-20%
same,inhibition,"[6]; BGB IC40 combo, at 0.005 µM",-34.3%
same,inhibition,"[6]; BGB IC40 combo, at 0.05 µM",-24%
same,inhibition,[6]; at 0.5 µM,-27.9% (inactive)
same,inhibition,"[6]; cisplatin combo, at 0.05 µM",-27.5%
same,inhibition,"[6]; cisplatin combo, at 0.5 µM",-36.1%
same,inhibition,"[6]; cisplatin combo, at 5 µM",-29.6%
same,inhibition,"[6]; measured here: 5 uM single agent, at 5 µM",-19.3%
same,inhibition,[7]; at 0.5 µM,-42% (inactive)
same,inhibition,[7]; [20],-48.3%
same,inhibition,[7]; [23],-37.1%
same,inhibition,"[7]; measured here: combination with cisplatin, at 5 µM",-50.8%
same,inhibition,[8]; at 0.5 µM,-26.4% (inactive)
same,inhibition,"[8]; measured here: with BGB IC20, at 0.5 µM",-56.9%
same,inhibition,"[8]; measured here: with BGB IC20, at 5 µM",-39.6%
same,inhibition,"[8]; measured here: with cisplatin IC20, at 0.5 µM",-12.8%
same,inhibition,"[8]; measured here: with cisplatin IC20, at 5 µM",1.86%
same,inhibition,"[8]; single agent, at 5 µM",7.02%
same,inhibition,[9]; at 0.5 µM,-101% (inactive)
same,inhibition,"[9]; measured here: combination with BGB at IC20, at 0.5 µM",-90.6%
same,inhibition,"[9]; measured here: combination with cisplatin at IC20, at 0.5 µM",-100%
same,inhibition,[10]; at 0.5 µM,46.7% (inactive)
same,inhibition,"[10]; measured here: combo with BGB at IC20, at 0.5 µM",44.2%
same,inhibition,"[10]; measured here: combo with cisplatin at IC20, at 0.5 µM",72.4%
same,inhibition,[11]; at 0.5 µM,-11.1% (inactive)
same,inhibition,"[11]; measured here: inhibition with BGB combination, at 0.05 µM",-14.4%
same,inhibition,"[11]; measured here: inhibition with cisplatin combination, at 0.05 µM",-6.35%
same,inhibition,[12]; at 0.5 µM,-22.5% (inactive)
same,inhibition,"[12]; measured here: BGB combination, at 0.5 µM",-18.8%
same,inhibition,"[12]; measured here: BGB combination, at 5 µM",1.19%
same,inhibition,"[12]; measured here: cisplatin combination, at 0.5 µM",-44.6%
same,inhibition,"[12]; measured here: cisplatin combination, at 5 µM",12.8%
same,inhibition,[13]; at 0.5 µM,-27.4% (inactive)
same,inhibition,"[13]; cisplatin combination, at 0.5 µM",-13.4%
same,inhibition,"[13]; cisplatin combination, at 5 µM",-12.4%
same,inhibition,"[13]; measured here: BGB IC40 combination 0.05 uM, at 0.05 µM",-6.58%
same,inhibition,"[13]; single agent, at 5 µM",-41.3%
same,inhibition,[14]; at 0.5 µM,-14.2% (inactive)
same,inhibition,"[14]; cisplatin combo, at 5 µM",-41.9%
same,inhibition,"[14]; measured here: BGB IC40 combination, at 0.05 µM",-13.9%
same,inhibition,[14]; [23],-28.5%
same,inhibition,"[14]; single agent, at 5 µM",-39.2%
same,inhibition,[15]; at 0.5 µM,-43.3% (inactive)
same,inhibition,[15]; [21],-61.7%
same,inhibition,[15]; [22],-37.1%
same,inhibition,"[15]; single agent, at 0.05 µM",-89%
same,inhibition,"[15]; single agent, at 5 µM",33.7%
COc1cccc(N(C)C(=S)Oc2ccc3c(c2)CCCC3)n1,outcome,[2],inactive
Nc1cccc2c1CN(C1CCC(=O)NC1=O)C2=O (stereo unspecified),SSMD,[16],2.07
same,cell count,[16],6670
same,plate-normalised HSF1 focus index,[16],1.11 (inactive)
CCC(=O)c1ccc2c(c1)N(CCCN(C)C)c1ccccc1S2,period change,[17],-0.02 h (inactive)
same,inhibition,[18],-4% (inactive)
same,fluorescence ratio (interference),[19],0.9 (inactive)
OCCN1CCN(CC/C=C2/c3ccccc3Sc3ccc(C(F)(F)F)cc32)CC1,period change,[17],-0.1 h (inactive)
same,inhibition,[18],-1% (inactive)
same,fluorescence ratio (interference),[19],1 (inactive)
CC(=O)[C@@]1(O)CC[C@H]2[C@@H]3CCC4=CC(=O)CC[C@]4(C)[C@H]3CC[C@@]21C,period change,[17],0.035 h (inactive)
same,inhibition,[18],0% (inactive)
same,fluorescence ratio (interference),[19],1 (inactive)
COC(=O)C1=C(C)NC(C)=C(C(=O)OC(C)(C)CN(C)CCC(c2ccccc2)c2ccccc2)C1c1cccc([N+](=O)[O-])c1 (stereo unspecified),inhibition,[18],3% (inactive)
same,fluorescence ratio (interference),[19],1 (inactive)
CCNC(=O)N1CCN(CCCC(c2ccc(F)cc2)c2ccc(F)cc2)CC1,period change,[17],-0.05 h (inactive)
same,inhibition,[18],-1% (inactive)
same,fluorescence ratio (interference),[19],1 (inactive)
